Measurements from ChEMBL document CHEMBL4513216, “Probing the Open Global Health Chemical Diversity Library for Multistage-Active Starting Points for Next-Generation Antimalarials” (ACS Infect Dis, 2020).
Screen size: about 69,000 compounds; about 8,600 (12%) showed an effect of 50% or more. This excerpt belongs to a sample that is enriched for strong results.

Test system: Plasmodium berghei
Experiment: Screen against P. berghei liver stage (PbLuc), transformed with Luciferase, at 10uM
Assay type: functional, HepG2
Conditions: tested at 10 uM

Row | Compound | INHIBITION [%]
1 | Cc1cc(Cc2ccc(S(=O)(=O)N3CCSCC3)cc2)c(=O)[nH]n1 | 13.2
2 | CN(C)C[C@H]1C[C@@H]2CN(C(=O)c3ccco3)C[C@@H]2O1 | 42.3
3 | CC(NCc1ccco1)c1nnc2n1CCCC2 (centres undefined) | 52.9
4 | Cc1cnn(CC2CCCN2C(=O)c2cc3c(F)cccc3[nH]2)c1 (centres undefined) | 24.6
5 | COc1cccc(OCC(=O)NCc2ccc3[nH]c(=O)[nH]c3c2)c1 | 12.6
6 | O=S(=O)(Cc1ccccc1F)NCCCN1CCCCC1 | 36.3
7 | Cn1ncc2c(NCCC34CCCN3CCC4)nc(C3CCCC3)nc21 | -12.2
8 | COC(=O)c1ccnn1COc1ccc(Cl)cc1 | 16
9 | COCCNC(=O)c1ccnn1-c1ccc2ccccn12 | 39.3
10 | Cc1nn(CC(C)C)c(N(C)C)c1CNCc1ccccc1CO | -21.8
11 | COc1cc(CN2CCCCCC2c2cccs2)cc(OC)c1OC (centres undefined) | 29.3
12 | CCC(Nc1cccc(OC)c1)C(=O)NCc1nc(C)cc(=O)[nH]1 (centres undefined) | 36.4
13 | Cn1ccnc1CN1CCCCC1Cn1cccn1 (centres undefined) | 59.7
14 | CC(C)Cn1nccc1NC(=O)CN1CCOC(Cn2cccn2)C1 (centres undefined) | 23.4
15 | Cn1nc(Cn2cccn2)c2c1CN(Cc1ccoc1)C2 | 20.1
16 | CCC1CN(C)c2ccccc2CN1C(=O)Nc1cccc(F)c1 (centres undefined) | 60.2
17 | Cc1ccc2c(c1)CN(CC(=O)NCCc1ccc(F)cc1)CC(C)O2 (centres undefined) | -46.4
18 | CCC(CC)C(=O)N1CCN(Cc2cc(=O)c3ccccc3[nH]2)CC1 | 33.4
19 | CNc1cc(N2CCCC2CNCc2ccc(C)o2)ncn1 (centres undefined) | -0.448
20 | Cc1cncc(C(=O)N2CCCC(O)(CN3CCCC3)C2)c1 (centres undefined) | 4.13
21 | COc1cccc(CC(=O)N2CC[C@@H]3[C@H](CC2)N(C)CCS3(=O)=O)c1 | 45.4
22 | O=c1[nH]nc2c(N3CCCCCC3)nccn12 | 47.4
23 | Cc1cc(C(=O)N2CCCC2)ccc1NCC(=O)N1CCOCC1 | 7.67
24 | COCCNC(=O)CN(C)C(C)c1nc(C)no1 (centres undefined) | 58.5
25 | CC/N=c1\nc(NCC)nc2n1C(O)(Nc1cc(Cl)ccc1Cl)CS2 (centres undefined) | 56
26 | CCc1nnsc1C(=O)NCc1nnc2n1CCCCC2 | 41.4
27 | Cc1cc(C)n(C2CN(CC(=O)N(C)Cc3ccc(C)o3)C2)n1 | 71.9

Row | Compound | INHIBITION [%]
28 | CN(CCCc1ccccc1)C(=O)c1cn2c(n1)CNCC2 | 61.9
29 | COc1nn(C)c2c1CCCN(C(=O)c1c[nH]cn1)C2 | 14
30 | CC(=O)N(Cc1ccsc1)c1ccccc1 | 24.2
31 | CN(C)c1ccc(C(=O)N2CCC(c3n[nH]c(C4CC4)n3)CC2)cc1 | 2.97
32 | COc1ccc2c(c1)c(-c1nc(C)ncc1CN)cn2C | 27.6
33 | CCCN1CCc2nc(SCc3ccccc3)[nH]c(=O)c2C1 | 17.7
34 | Cc1nn(C)c2cn(C(C)C(=O)NCc3cccnc3)nc12 (centres undefined) | -2.37
35 | CC(C)(C)c1n[nH]c(C2CN(Cc3nnc(C4CCC4)o3)CCO2)n1 (centres undefined) | -38.2
36 | Cc1nc(CN(C)S(=O)(=O)c2ccc(F)cc2Br)no1 | 18.9
37 | CN(CCc1ccccn1)C(=O)c1cccs1 | 50.8
38 | Cc1ccc(CN2Cc3c(C(=O)N4CCCC4)nn(C)c3C2)s1 | -30.6
39 | O=C(CCN1C(=O)CCC1=O)NCC1(c2c(F)cccc2F)CCCC1 | 25.6
40 | C/C=C(\C)CN1C[C@@H](NC(=O)c2ccc(O)c(Cl)c2)C[C@H]1C(=O)NCC | 22.4
41 | Cc1csc(CNC(=O)NCC2(c3ccc4c(c3)OCO4)CC2)n1 | 2.29
42 | NCC1CCCCN1C(=O)Cc1cccc(Cl)c1 (centres undefined) | 19
43 | Cc1cnc(CNc2ncc(C)c(-c3cnn(C)c3)n2)cn1 | 39.4
44 | O=C(NCC1CC1)C1CSCN1S(=O)(=O)c1ccccc1F (centres undefined) | 26.6
45 | CN(C)C(=O)c1ccc(C2CCCN2C(=O)CCC2=NNC(=O)CC2)s1 (centres undefined) | 56.7
46 | CC(=O)Cn1nc(-c2ccccc2F)ccc1=O | 64.2
47 | CCC(CNC1CCN(C(C)=O)CC1)Oc1ccccc1Cl (centres undefined) | 42
48 | CC(C)CN(C)Cc1nc2c(cnn2C)c(=O)[nH]1 | -14.935
49 | O=C(CC1CC1)N1CCN(Cc2ccncc2)c2ncccc2C1 | -45.8
50 | COCCN(C)C1COC2(CCN(Cc3cccc(F)c3)CC2)C1 (centres undefined) | 26.4
51 | CC(C)OCCCNC(=O)CS(=O)(=O)Cc1ccc(C(C)C)cc1 | 7.67
52 | O=C(NCCNC(=O)c1scnc1Cl)c1ccoc1 | -23.8
53 | CCNC(=O)c1ccc(CNCc2c(C)nn(C)c2N(C)C)cc1 | 58.8
54 | O=C(C1CCOCC1)N1CC[C@H](O)[C@@H]1Cc1cccnc1 | 37.6
